Measurements published in PubChem BioAssay (NCATS).
Several values for one entry are separate records, joined by “and”; a condition that tells them apart may be missing. Equal values may be shown once. Records with an inconclusive call do not appear. Unmarked numbers belong to inactive results. Activity calls are given as the source filed them. Calls follow the shape of the dose curve; as a rule, active = well fitted curve in the direction sought with a large enough effect; inconclusive = small, poorly fitted or top-dose-only effect, or another doubt; inactive = no such curve, though single readings can be large; an effect the other way counts as inactive or inconclusive.

Experiments:
[1] = qHTS Assay for Identifying Gametocytocidal Compounds (AID 743244);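 as to max response: actives lower the fluorescent signal which means gametocytes are killed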; settings: P. falciparum 3D7 stage III-V gametocytes, alamarBlue, 72 h; max response: stronger effect = lower value
Summary of the method: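 P. falciparum 3D7 stage III–V gametocytes (20,000 cells/well) were exposed to compounds for 72 h at 37 °C, 5% CO2. AlamarBlue was then added for 24 h; decreased resorufin fluorescence (Ex 525/Em 598 nm) indicated loss of viability.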

[2] = P-glycoprotein substrates identified in KB-8-5-11 adenocarcinoma cell line, qHTS therapeutic library screen (AID 1346987); also: nearly all actives have a fitted effect of over 65% in size
Summary of the method: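 In this qHTS, P-gp-rich KB-8-5-11 cells received library compounds across a concentration range. Viability was quantified by luminescence after 72 h at 37 degree C.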
% is scaled to controls: 0 for no effect and ±100 for the full control effect; potency is read from the fitted curve at half-maximal effect.

Structure (SMILES) | max response [1] | Potency [2] | Potency [1]
CCC(CN)CC(C)CCNCC(O)CNCC(C)CC(CC)CN (stereo unspecified) | -11% | inactive | 
CCCCCCCCCCCCCCCC(=O)OC/C=C(C)/C=C/C=C(C)/C=C/C1=C(C)CCCC1(C)C | -4.83% | inactive | 
CC1(C)C2CC[C@]3(C)[C@H](C(=O)C=C4[C@@H]5C[C@@](C)(C(=O)O)CC[C@]5(C)CC[C@]43C)[C@@]2(C)CC[C@@H]1O[C@H]1O[C@H](C(=O)O)[C@@H](O)[C@H](O)[C@H]1O[C@@H]1O[C@H](C(=O)O)[C@@H](O)[C@H](O)[C@H]1O (stereo partly specified) | -0.804% | inactive | 
CC(C)(S)C(=O)N[C@@H](CS)C(=O)O | -15.4% and 8.89% | inactive | 
CCCCCC(O)/C=C/C=O (stereo unspecified) | -0.932% | inactive | 
CCCCCCCCCCCCCCCCCC(=O)OCCO | -0.219% | inactive | 
NCCCC[C@H](NC(=O)[C@@H]1CCCN1C(=O)[C@@H]1CSSC[C@H](N)C(=O)N[C@@H](Cc2ccccc2)C(=O)N[C@@H](Cc2ccccc2)C(=O)N[C@@H](CCC(N)=O)C(=O)N[C@@H](CC(N)=O)C(=O)N1)C(=O)NCC(N)=O | -4.07% | inactive | 
CCCOc1ccc2nc(NC(=O)OC)sc2c1 | -5% | 5.8 µM (active) | 
O=S(O)CO | 18.2% | inactive | 
CC1(C)S[C@@H]2[C@H](NC(=O)C(C(=O)Oc3ccc4c(c3)CCC4)c3ccccc3)C(=O)N2[C@H]1C(=O)O (stereo partly specified) | 5.21% | inactive | 
CCCCOC(=O)C(=O)Nc1cccc(-c2nn[nH]n2)c1 | 31.5% | inactive | 
C/C=C1\NC(=O)[C@H]2CSSCC/C=C/[C@H](CC(=O)N[C@H](C(C)C)C(=O)N2)OC(=O)C(C(C)C)NC1=O (stereo partly specified) |  | 20.6 µM (active) | 0.59 µM (active)
CCOC(=O)COc1ccc2c(=O)cc(-c3ccccc3)oc2c1 | 51.1% and 12.3% | inactive | 
CC(C(=O)O)c1ccc(C2CCCCC2)c2ccccc12 (stereo unspecified) | 16% | inactive | 
CCCCC(=O)O | -7.14% and 15.8% | inactive | 
CCC(C)(C)OC(=O)N[C@@H](Cc1c[nH]c2ccccc12)C(=O)N[C@@H](CCSC)C(=O)N[C@@H](CC(=O)O)C(=O)N[C@@H](Cc1ccccc1)C(N)=O | -0.189% | inactive | 
NCCC[C@H](N)C(=O)O | -1.29% | inactive | 

Structure (SMILES) | max response [1] | Potency [2] | Potency [1]
CCCN(CC)C(CC)C(=O)Nc1c(C)cccc1C (stereo unspecified) | 0.657% | inactive | 
O=c1[nH]cnc2[nH]cc(CN3CCCCC3)c12 | 10.8% | inactive | 
CS(=O)(=O)NC(=O)CCC/C=C\C[C@H]1C(=O)C[C@@H](O)[C@@H]1/C=C/[C@H](O)COc1ccccc1 | -11.4% | inactive | 
CO[C@@H]1[C@@H](O[C@@H]2O[C@H](C)[C@@H](O[C@H]3C[C@@](C)(O)[C@@H](OC(=O)CC(C)C)[C@H](C)O3)[C@H](N(C)C)[C@H]2O)[C@@H](CC=O)C[C@@H](C)[C@@H](O)/C=C/C=C/C[C@@H](C)OC(=O)C[C@H]1O | 4.51% and 4.66% | inactive | 
CCCCCCCCCCCCCCCC(=O)OC[C@H](O)[C@H]1OC(=O)C(O)=C1O | 0.191% | inactive | 
CCN1CCCC1CNC(=O)c1cc(S(=O)(=O)CC)ccc1OC (stereo unspecified) | -5.69% and 12.8% | inactive | 
CC(C)(C)NC(=O)[C@H]1CC[C@H]2[C@@H]3CC=C4C=C(C(=O)O)CC[C@]4(C)[C@H]3CC[C@]12C | -20.3% | inactive | 
COc1cc2c(c(OC)c1OC)-c1c(cc3c(c1OC)OCO3)C[C@@H](C)[C@](C)(O)C2 | 3.46% and 15.8% | inactive | 
NCCCNCCCCNC(=O)C(O)NC(=O)CCCCCCN=C(N)N (stereo unspecified) | -11.8% | inactive | 
CCOC(=O)COc1ccc2c(C)c(CCN(CC)CC)c(=O)oc2c1 | 15% | inactive | 
O=S(=O)(O)Oc1ccc(C(c2ccc(OS(=O)(=O)O)cc2)c2ccccn2)cc1 | 4.73% | inactive | 
O=C(Cn1cnnn1)N[C@@H]1C(=O)N2C(C(=O)O)=C(CSc3nncs3)CS[C@H]12 | 1.4% and 3.1% | inactive | 
CCN(CC)c1ccc(N=Nc2ccc(S(=O)(=O)N(C)C)cc2)c(S(=O)(=O)NCC[n+]2ccccc2)c1 | 1.66% | inactive | 
NCCC(=O)[N-][C@@H](Cc1cnc[nH]1)C(=O)O.[Zn] | 14.2% | inactive | 
Nc1c(CC(=O)O)cccc1C(=O)c1ccccc1 | -9.51% and 6.92% | inactive | 
CCCCCCCCCCCCCCCC(=O)O[C@@H]1CC(C)=C(/C=C/C(C)=C/C=C/C(C)=C/C=C/C=C(C)/C=C/C=C(C)/C=C/C2=C(C)C[C@@H](OC(=O)CCCCCCCCCCCCCCC)CC2(C)C)C(C)(C)C1 | 1.34% | inactive | 
